# Menin MLL FP TR = inhibitors of human menin-MLL interaction, mutant MLL peptide; O00255; 270,000 tested, 0.23% active; Menin + Texas Red MLL mutant peptide, fluorescence polarization; Potency, µM (doses to about 61.6 µM), inactives show at the top dose FP activity change, negative = inhibition, actives largely listed as inhibitors; active = well fitted inhibition curve with a large enough effect in the polarisation, with a control signal flat, not every such curve was filed as active; inconclusive = small, poorly fitted or top-dose-only effect, or effect the other way, or a change in a side signal; inactive = no such curve, though single readings can be large or run the other way; the % refers to the polarisation; note: potency is the fitted concentration of half-maximal effect; % of control where 0% means no effect
# Target sequence (O00255 whole entry, looked up): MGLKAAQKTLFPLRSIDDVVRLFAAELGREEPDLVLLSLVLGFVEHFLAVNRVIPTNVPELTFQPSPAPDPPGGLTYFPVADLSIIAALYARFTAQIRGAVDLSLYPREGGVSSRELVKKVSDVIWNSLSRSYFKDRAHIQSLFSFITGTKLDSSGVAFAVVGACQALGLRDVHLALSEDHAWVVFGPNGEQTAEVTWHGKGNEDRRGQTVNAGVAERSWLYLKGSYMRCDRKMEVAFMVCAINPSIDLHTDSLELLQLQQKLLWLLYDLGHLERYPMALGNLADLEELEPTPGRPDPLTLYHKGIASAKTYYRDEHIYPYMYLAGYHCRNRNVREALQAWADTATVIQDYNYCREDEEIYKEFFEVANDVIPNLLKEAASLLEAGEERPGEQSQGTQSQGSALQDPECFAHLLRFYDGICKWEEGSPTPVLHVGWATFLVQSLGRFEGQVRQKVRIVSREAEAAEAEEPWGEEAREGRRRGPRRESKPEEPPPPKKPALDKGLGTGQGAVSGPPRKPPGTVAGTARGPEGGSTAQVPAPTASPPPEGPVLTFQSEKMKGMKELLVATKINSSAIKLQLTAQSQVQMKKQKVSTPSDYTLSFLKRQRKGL
# CXXC DNA block = MLL CXXC-DNA interaction inhibition. Potency, µM (doses to about 115 µM), without a hit: top-dose activity change, negative = inhibition, actives largely listed as inhibitors. 290,000 tested, 0.037% active. MLL-CXXC / FITC-HOXA9 DNA fluorescence polarization. Q03164; active = well fitted inhibition curve with a large enough effect in the polarisation, with a control signal flat, not every such curve was filed as active; inconclusive = small, poorly fitted or top-dose-only effect, or effect the other way, or a change in a side signal; inactive = no such curve, though single readings can be large or run the other way; the % refers to the polarisation; note: potency is the fitted concentration of half-maximal effect
#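 Fluorescence polarization: 7 uM MLL-CXXC (stock) preincubated 5 min with compounds, then 50 nM fluorescein-HOX-A9 DNA (stock) added; 30 min ambient. Buffer 50 mM Tris-HCl pH 7.5, 50 mM NaCl, 1 mM DTT, 0.05% BSA.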
# Menin-MLL FL inh = inhibitors of human menin-MLL interaction, wild-type MLL peptide; FP activity change, % at 61.4 µM; Fluorescence polarization, fluorescein-MLL peptide displacement from menin; 290,000 tested, under 10 active; active = well fitted curve in the direction sought with a large enough effect in the polarisation, not every such curve was filed as active; inconclusive = small, poorly fitted or top-dose-only effect, or effect the other way, or a change in a side signal; inactive = no such curve, though single readings can be large or run the other way; the % refers to the polarisation; note: % of control where 0% means no effect
# A-T KAP1 phos = candidate therapy for ataxia-telangiectasia; 320,000 tested, 0.19% active; F2112 A-T fibroblasts, KAP-1 phosphorylation AlphaLISA; neocarzinostatin DNA damage 30 min before lysis; Potency, µM (titrated, usually from 57.5 µM), inactives show at the top dose activation, actives largely listed as activators; note: potency is the fitted concentration of half-maximal effect; % of control where 0% means no effect; nearly all actives have a fitted effect of over 45% in size
#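 hTERT-immortalized A-T patient fibroblasts (F2112), 500 cells/well in OPTI-MEM, 1% FBS, got compounds for 60 min, then NCS for 30 min at 37C. Lysates were then assayed for phospho-KAP-1 by AlphaLISA (anti-pKAP1 donor, anti-KAP1 acceptor beads), 6 hr at 25C.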
# Mm-Cpn inhibitor = blocks the Methanococcus maripaludis chaperonin Mm-Cpn; Potency, µM (series often up to 76.9 µM), for the others: at the highest dose activity, negative = inhibition, hits mostly inhibitors; 330,000 tested, 0.031% active; AID 504842; purified Mm-Cpn ATPase, ADP Transcreener TR-FRET; note: potency is the fitted concentration of half-maximal effect; % is set by controls: 0 for no effect and ±100 for the full control effect; nearly all actives have a fitted effect of over 80% in size
#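 ATPase read-out: TR-FRET ADP immunoassay (anti-ADP Eu cryptate vs ADP-d2), ex 320 nm, em 590/665 nm; signal drops as ADP forms. Enzyme 25 nM, ATP 10 uM, 30 min at 37°C after 10 min compound preincubation.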
# MLL CXXC Fl = disrupts human MLL CXXC domain binding to DNA; MLL CXXC-DNA binding, fluorescein FP; Potency, µM (doses to about 345 µM), inactives show at the top dose activity change, negative = inhibition, usual class: inhibitors; shares compounds with CXXC DNA block; 200 tested, 70% active; note: potency is the fitted concentration of half-maximal effect; nearly all actives have a fitted effect of over 80% in size
# MLL CXXC TxRed = disrupts human MLL CXXC domain binding to DNA, Texas Red; shares compounds with CXXC DNA block; MLL CXXC-DNA binding, Texas Red fluorescence polarization; Potency, µM (doses to about 345 µM), without a hit: at the highest dose activity change, negative = inhibition, usual class: inhibitors; 200 tested, 40% active; AID 624161; note: potency is the fitted concentration of half-maximal effect; % is set by controls: 0 for no effect and ±100 for the full control effect; nearly all actives have a fitted effect of over 75% in size
# MLL CXXC HTRF = disrupts human MLL CXXC domain binding to DNA by HTRF; shares compounds with CXXC DNA block; MLL CXXC-DNA binding, HTRF, biochemical; Potency, µM (top dose mostly 172 µM), for the others: at the highest dose activity change, negative = inhibition, actives largely listed as inhibitors; 210 tested, 30% active; AID 624162; note: % is set by controls: 0 for no effect and ±100 for the full control effect; nearly all actives have a fitted effect of over 80% in size
# * marks the source's active call; other numbers are inactive results; u = inconclusive; x = no result given; ! = repeats disagree; [ ] = another dose, or the depositor's remark. The list is not random: actives were taken first. Their share in the collection is about 0.29%. Unless noted, calls come from the whole dose curve; as a rule, active = well fitted curve in the direction sought with a large enough effect; inconclusive = small, poorly fitted or top-dose-only effect, or another doubt; inactive = no such curve, though single readings can be large; an effect the other way counts as inactive or inconclusive.
SMILES,Menin MLL FP TR,CXXC DNA block,Menin-MLL FL inh,A-T KAP1 phos,Mm-Cpn inhibitor,MLL CXXC Fl,MLL CXXC TxRed,MLL CXXC HTRF
Cc1ccc(C(=O)Nc2ccc(S(=O)(=O)O)c3cc(S(=O)(=O)O)cc(S(=O)(=O)O)c23)cc1NC(=O)c1cccc(NC(=O)Nc2cccc(C(=O)Nc3cc(C(=O)Nc4ccc(S(=O)(=O)O)c5cc(S(=O)(=O)O)cc(S(=O)(=O)O)c45)ccc3C)c2)c1,57%,7.9µM*,11,x,x,20µM*,22µM*!,4.9µM*
Cc1nc2cnc(N(C)C)nc2n(CCc2ccccc2)c1=O,u,x,6,x,x,x,x,x
CC(C)=CCC/C(C)=C/CO/N=C1/C[C@@H](O)[C@@H](O)[C@@H]2[C@H]3C(=O)N(c4ccc(F)cc4F)C(=O)[C@@H]3CC[C@H]12,-13%[11.7 µM],x,-2[11.7 µM],x,x,x,x,x
O=C(O)c1ccc(NC2=C(Cl)C(=O)c3ccccc3C2=O)cc1,x,u,4,-23%,u,x,x,x
CCNC(=S)N/N=C/c1cccc(OCc2c(F)cccc2Cl)c1,-11%,-7%,-1,-1%,-1%,x,x,x
O=C(OCc1ccccc1)[C@@H]1COC(c2ccc(Br)cc2)=N1,-7%[94.6 µM],x,0[94.6 µM],x,x,x,x,x
Cc1ccc(NC(=O)c2cc(-c3ccc(F)cc3)on2)cc1C,19%,-1%,-2,2%,2%,x,x,x
CC1=NN(c2ccc(Cl)c(C(=O)O)c2)C(=O)/C1=C\c1ccc(-c2ccc(C(=O)O)cc2)o1,u,u,2,2%,-2%,28µM*,12%,-58%
Nc1cc2c3c(cccc3c1)C(=O)N(CCN1CCCC1)C2=O,-17%,7.9µM*,u,6%,-7%,142µM*,u,87%
NC(=O)[C@H]1CC2(CC(c3cccc(NC(=O)COc4ccc(Cl)cc4)c3)=NO2)CN1C(=O)CC(c1ccccc1)c1ccccc1 (stereo partly specified),x,4%,1,-13%,-4%,x,x,x
C[C@@H]1/C=C\CC(=O)OC[C@H](C)C(=O)N[C@@H](Cc2ccccc2)C(=O)OC1,8%[11.7 µM],x,0[11.7 µM],x,x,x,x,x
N#CC(C#N)=C1C=C2C=C(N3CCCCCC3)CCC2CC1 (stereo unspecified),u,u,u,17%,-3%,0.45µM*,71µM*,217%
COc1ccccc1OCC(=O)NNC(=O)CCCC(=O)NNC(=O)COc1ccccc1OC,-12%,1%,-3,-6%,0%,x,x,x
NNc1nc(Nc2ccccc2)nc(Nc2ccccc2)n1,u,-13%,8,-9%,0%,x,x,x
O=C1c2cccc3cc([N+](=O)[O-])cc(c23)C(=O)N1CCN1CCCC1,-12%,u,u,15%,0%,x,x,x
NCC1O[C@@H](OC2C(N)C[C@H](N)[C@@H](O[C@H]3OC(CO)C(O)C(N)C3O)C2O)C(O)C(O)C1O (stereo partly specified),-20%,x,-4,x,x,x,x,x
CC(C)C(=O)Nc1c(-c2ccc(Cl)cc2)c(=O)c2ccccc2n1C,23%,u,2,6%,0%,u,-4%,0%
COc1ccccc1NC(=O)Cn1nnc(-c2ccccc2NC(=O)c2cc3ccccc3oc2=O)n1,20µM*,-11%,-1,0%,-3%,x,x,x
O=C1NN(c2ccccc2)C(=O)/C1=C/c1ccc(-c2ccc(C(=O)O)cc2)o1,u,32µM*,22,-3%,1%,89µM*,142µM*,u
CCN(CC)CCN1C(=O)c2cccc3cc(N)cc(c23)C1=O,1%,35µM*,u,9%,-8%,89µM*,u,97%
COC(=O)c1c(C)[nH]c(C)c1-c1ccc(C)cc1,-1%,u,5,x,2%,18µM*,u,-8%

# Compound activity deposited in PubChem by National Center for Advancing Translational Sciences (NCATS).
